PLCb3 inh: human PLC-beta3 inhibitors, primary screen, biochemical, fluorescence; Purified PLC-beta3, fluorogenic substrate; inhibition, % at 12.2 µM; 0.18% of 370,000 active; AID 720704, 2013; in the data active means inhibition above about 11%;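 further: 0% = median of compound wells on plate and 100% = full blocker control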
sPLA2-III inh: human group III sPLA2 inhibitors, primary screen, biochemical, QFRET, BODIPY PC-A2 liposome substrate; QFRET BODIPY PC-A2 liposome hydrolysis, fluorescence; AID 743126, 2013; 0.56% of 370,000 active; inhibition, % at 12.2 µM;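 active means inhibition above mean plus 3 SD of compounds lying within the high and low control bounds, cut at about 19% in these data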;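 further: 0% = median of test compound wells and 100% = no enzyme DMSO wells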
ADAM10 inh: human ADAM10 inhibitors, primary screen, biochemical, QFRET, HTS; inhibition, % at 7 µM; recombinant ADAM10, EDANS/DABCYL FRET peptide cleavage, 3 h; 0.62% of 370,000 active;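 active means inhibition above a per-campaign cutoff equal to the mean of compounds falling between control-based bounds plus 3 SD, cut at about 20% in these data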;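 further: 0% = DMSO wells while the 100% control is not disclosed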
Target sequence (O14672 214-748 limits assumed): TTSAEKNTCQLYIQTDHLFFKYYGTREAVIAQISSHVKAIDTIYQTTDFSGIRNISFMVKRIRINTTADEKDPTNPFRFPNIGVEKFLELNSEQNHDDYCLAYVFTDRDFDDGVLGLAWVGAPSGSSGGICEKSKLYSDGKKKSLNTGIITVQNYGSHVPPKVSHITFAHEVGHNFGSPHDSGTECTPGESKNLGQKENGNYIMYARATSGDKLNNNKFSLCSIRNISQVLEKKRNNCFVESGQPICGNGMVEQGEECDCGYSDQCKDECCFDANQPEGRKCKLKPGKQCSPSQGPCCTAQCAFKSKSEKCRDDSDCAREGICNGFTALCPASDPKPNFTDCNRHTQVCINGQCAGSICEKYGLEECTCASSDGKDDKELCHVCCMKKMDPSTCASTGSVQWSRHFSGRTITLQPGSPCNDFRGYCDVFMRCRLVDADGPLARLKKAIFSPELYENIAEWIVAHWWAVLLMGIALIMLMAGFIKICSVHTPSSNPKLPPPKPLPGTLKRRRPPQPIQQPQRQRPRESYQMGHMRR
PLCg1 inh: PLC-gamma1 enzyme inhibitors, primary screen, biochemical, fluorescence, purified enzyme | 1-phosphatidylinositol 4,5-bisphosphate phosphodiesterase gamma-1 (Homo sapiens), P19174 | fluorogenic substrate | inhibition, % at 12.2 µM | 0.84% of 370,000 active | AID 720700, 2013
ADAM17 inh: ADAM17 inhibitors, primary screen, biochemical, QFRET; Disintegrin and metalloproteinase domain-containing protein 17 (Homo sapiens), P78536; 0.83% of 370,000 active; recombinant ADAM17, EDANS/DABCYL FRET peptide cleavage; inhibition, % at 6.95 µM;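 active means inhibition above the mean of compounds lying between control limits plus 3 SD, set per campaign, cut at about 8.5% in these data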;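 further: 0% = DMSO-only wells as the low control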
proKLK7 act: proKLK7 zymogen activators, primary screen, biochemical, fluorescence intensity; Kallikrein-7 (Homo sapiens), P49862; purified proKLK7, EDANS-DABCYL substrate fluorescence; 100% is mature enzyme control, 0% vehicle; activation, % at 7 µM; 0.9% of 370,000 active; AID 652039, 2013;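 active means activation above the mean of all tested compounds plus 3 SD, computed per campaign excluding outliers beyond control limits, cut at about 13% in these data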
PLCg1 ctr: PLC-gamma1 enzyme inhibitors, counter-screen for PLC-beta3 inhibitor project, biochemical, fluorescence. purified PLC-gamma1, fluorogenic substrate. inhibition, % at 12.3 µM. AID 743258, 2014. shares compounds with PLCg1 inh. 3.1% of 3,300 active
PLCb3 confirm: PLC-beta3 inhibitor confirmation, biochemical, fluorescence, purified enzyme; shares compounds with PLCg1 inh; fluorogenic substrate fluorescence; inhibition, % at 12.3 µM; 1% of 3,300 active; AID 743261, 2014; in the data active means inhibition above about 11%
An asterisk follows results filed as active; . = no result shown. Compounds with a hit are over-represented: about 3.4% of the library has one in this group of screens. Unless noted, no stated cut-off is given here; in the data, active means inhibition above about 9.5%; inactive means the rest.

SMILES	PLCb3 inh	sPLA2-III inh	ADAM10 inh	PLCg1 inh	ADAM17 inh	proKLK7 act	PLCg1 ctr	PLCb3 confirm
C=CCSC1=N/C(=C\c2cc(OCC)c(OC(C)=O)c([N+](=O)[O-])c2)C(=O)S1	4.7	0.1	12.8	12.4*	4.8	0.4	2.1	-0.8
CCOC(=O)Cc1nc(N2CCN(Cc3cccc4c3OCO4)CC2)c2c(C)c(C(=O)OCC)sc2n1	-4.4	-10.3	-8.4	-5.5	-0.3	-3.1	.	.
O=C(Cn1nnc(-c2ccccc2NC(=O)C2CC2)n1)NC1CCCCC1	2.8	14.3	-5.8	11.0*	3.9	0.8	-7.2	-3.7
CCCC#Cc1ccc(CC[C@H]2O[C@H]3CC[C@@H](CO)O[C@H]3C[C@H]2NC(=O)CN2CCOCC2)cc1	0.9	-3.6	-3.3	0.8	2.6	0.5	.	.
Cc1ccc(CN2CCCCC(NC(=O)c3ccccc3)C2=O)cc1 (configuration not stated)	-1.3	-1.7	-1.4	-1.4	-4.8	0.4	.	.
COc1ccc(OC)c(S(=O)(=O)N2CCC(C(=O)NCC3COCCO3)CC2)c1 (configuration not stated)	2.2	-3.7	-4.1	0.8	-1.4	0.2	.	.
O=C(NCc1ccccc1F)C1CCCN1C(=O)NCc1ccccc1 (configuration not stated)	13.5*	8.7	2.9	3.8	5.7	-1.0	3.8	-0.7
Clc1ccc(SCCCCN2CCOCC2)cc1	8.9	6.9	6.8	13.6*	5.2	-0.1	0.3	2.1
Cc1cc(C)nc(Nc2nc(C(N)CCc3ccccc3)cs2)n1 (configuration not stated)	11.1*	7.3	12.1	14.0*	8.0	0.0	-5.9	-14.2
CNc1c(NS(=O)(=O)c2ccc(OC)c(Cl)c2)c(=O)oc2ccccc12	-1.4	-5.5	-23.1	10.9*	-9.0	-2.0	-9.2	-5.4
CC(C)N(C(=O)COC(=O)c1cc(Cl)cc(Cl)c1N)C(C)C	1.9	3.5	-1.3	-1.8	-5.1	-0.1	.	.
Cc1ccc(S(=O)(=O)N2CCN(c3c([N+](=O)[O-])cc(C(F)(F)F)cc3[N+](=O)[O-])CC2)cc1	7.3	-6.8	6.7	0.6	5.1	-0.9	.	.
NC(=NCCc1c[nH]c2ccccc12)NC(=O)c1ccc(Cl)cc1	-0.7	-107.2	19.1	10.0*	3.0	-0.5	-4.9	-3.8
O=C(COc1ccccc1C(=O)NCc1ccccc1)Nc1ccc(I)cc1	1.7	-1.5	-1.1	-0.5	-1.6	-0.8	.	.
Cc1[nH]c2ccccc2c1CC(=O)Nc1ccc(Nc2cccnc2)c(Br)c1	-9.0	-39.1	1.6	-12.3	-0.2	0.5	.	.
COc1ccc(/C=N/NS(=O)(=O)c2ccc(C)cc2)cc1OC(=O)c1ccccc1	-0.9	-30.0	5.4	10.9*	3.4	0.5	-3.3	-0.7
O=C(Cc1ccc(-n2cccc2)cc1)N1CCc2ccccc21	4.5	-5.5	6.6	9.9*	1.0	-0.2	-1.2	-0.2
O=[N+]([O-])c1ccc(NCCCN2CCC(C(O)(c3ccccc3)c3ccccc3)CC2)cc1	9.7	-17.1	12.0	13.0*	7.1	-0.5	8.6	6.5
CCOC(=O)[C@]12CCCC=C1N(CCCOC)C(=O)[C@@H]2CC(=O)NCc1ccccc1	-1.6	-0.8	-4.9	-1.4	-8.3	-0.5	.	.
Nc1ccc(C(=O)Nc2ccc3nc(-c4ccncc4)[nH]c3c2)cc1	0.1	4.0	-8.7	-3.1	-4.1	0.3	.	.
Cc1ccc(-n2c(SCc3cccc(F)c3)nnc2-c2cccc(C)c2)cc1	1.3	1.6	0.1	4.0	3.6	-0.5	.	.
